Shiga inhibitor = Shiga toxin inhibition; Vero cells, Shiga toxin protein synthesis inhibition reporter; inhibition, % at 38.7 µM; actives 9.2% (n = 290,000); in the data active = inhibition mostly above about 28%, no sharp cut-off; inactive = mostly below about 43%
SARS PLpro yeast = SARS-CoV PLP inhibition in yeast | S. cerevisiae expressing SARS-CoV PLpro, growth rescue | Potency, µM (highest dose often 32.9 µM), usual class: activators | actives 0.19% (n = 330,000) | AID 485353; also: nearly all actives have a fitted effect of over 55% in size
Cycloheximide cs = counter-screen hit for Shiga toxin inhibitors, cycloheximide; max response, %; actives 12% (n = 300,000); cell reporter, cycloheximide protein synthesis inhibition counterscreen; in the data active = max response mostly above about 13%, no sharp cut-off; inactive = mostly below about 14%; also: read at 38.3 µM for the half of the compounds with a filed dose
NS1 function inh = blocks influenza NS1 protein function; Potency, µM (top dose mostly 46.1 µM); actives 0.4% (n = 270,000); AID 2326; also: actives are rising curves; nearly all actives have a fitted effect of over 50% in size
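A cell-based growth assay was used: compounds that relieve NS1-induced slow growth of budding yeast raise OD600. Assay medium was yeast nitrogen base with ammonium sulphate and -URA supplement, pH 6.0, with 2% galactose.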
Each line names hits and unclear results; the compound was inactive in the other large screens. Sampled rows, rich in hits. Any-hit rate of the full collection: about 12%. Unless noted, calls follow the shape of the full dose curve.

Cc1ccc(C2/C(=C(/O)c3cnn(-c4ccccc4)c3C)C(=O)C(=O)N2CCCN2CCOCC2)o1 (centres undefined)	Shiga inhibitor 54, Cycloheximide cs 34
O=C(C(=O)N1CCN(Cc2ccc3c(c2)OCO3)CC1)c1c[nH]c2ccccc12	SARS PLpro yeast inconclusive
CCCCCCCCOc1c(OC)cc(/C=C/C(=O)N2CCN(c3ccc(C)c(C)c3)CC2)cc1OC	none (no result: SARS PLpro yeast, NS1 function inh)
O=C1N=C(N2CCOCC2)S/C1=C/c1cc2c(cc1[N+](=O)[O-])OCO2	none
Cc1ccc(-n2nnnc2SCC(=O)NC(=O)Nc2ccc3c(c2)OCCO3)cc1	Shiga inhibitor 75, Cycloheximide cs 23
COc1ccccc1OCCC(=O)OCC(=O)Nc1ccc2c(c1)OCCO2	none (no result: Shiga inhibitor, Cycloheximide cs, NS1 function inh)
O=C(NCc1csc2ccccc12)Nc1cc(Cl)cc(Cl)c1	none
CCN(CC)C(=O)c1ccc2nc3ccccc3nc2c1	Shiga inhibitor 64.7, Cycloheximide cs 29.9
O=C(NCC1CCCO1)c1cc2ccccc2nc1Cl (centres undefined)	Shiga inhibitor 76, Cycloheximide cs 28 (no result: NS1 function inh)
CSc1nc(Oc2ccc(F)cc2)c2ccccc2n1	none
CCc1sc(C(=O)NCc2ccccc2)cc1C	none
CSc1ncccc1C(=O)OCc1ccccc1F	Shiga inhibitor 67, Cycloheximide cs 22
O=C(CCC(=O)N1CCOCC1)NCCc1ccc(Cl)cc1Cl	none
CCOC(=O)c1csc(-c2ccc(OC)c(OC)c2)n1	none (no result: NS1 function inh)
CCOc1nc(-c2ccc(OC)cc2)ccc1-c1noc(-c2ccncc2)n1	none
COCCNC(=O)C(c1ccc(C)cc1)N(C(=O)CCC(=O)Nc1ccccn1)C1CCCCC1 (centres undefined)	none
N#Cc1ccccc1NC(=O)COc1ccc2c(c1)OCO2	Shiga inhibitor 93.0, Cycloheximide cs 47.1
C=CCNC(=O)c1ccc(OC2CCN(S(=O)(=O)N(C)C)CC2)cc1	Shiga inhibitor 95, Cycloheximide cs 51
Cc1cccc(Nc2nnc(SCC(=O)Nc3cccnc3Cl)s2)c1	Cycloheximide cs 27.0
Brc1ccc(C2=NC(Cc3ccccc3)CO2)cc1 (centres undefined)	Shiga inhibitor 77.3, Cycloheximide cs 51.8
COCCn1c(C)cc(C(=O)COC(=O)c2ccc(Br)o2)c1C	Shiga inhibitor 55, Cycloheximide cs 29
CCCCC1CCC(c2nc(-c3ccccn3)no2)CC1 (centres undefined)	Shiga inhibitor 178, Cycloheximide cs 56
CCC1CCCCN1C(=O)CSc1nnc(-c2ccc(Cl)s2)o1 (centres undefined)	Shiga inhibitor 82, Cycloheximide cs 38
O=S(=O)(c1ccc(Cl)cc1)N1CCCc2ccccc21	none (no result: Shiga inhibitor)
CCc1nnc(NC(=O)c2ccc(Cl)nc2)s1	Shiga inhibitor 75, Cycloheximide cs 32 (no result: NS1 function inh)
COc1cccc(/C=N/NC(=O)CNC(=O)/C=C\c2ccccc2)c1O	Shiga inhibitor 41.3, Cycloheximide cs 28.0
O=C(/C(C=Nc1ccc(F)cc1)=C(/O)c1ccco1)C(F)(F)F	Shiga inhibitor 62.0, Cycloheximide cs 59.6
CCN(CC)c1ccc(C2Nc3cccc4cccc(c34)N2)c(O)c1	Shiga inhibitor 50.7, Cycloheximide cs 27.2
COc1ccccc1-c1cnn2c(NC3CCCC3)cc(C)nc12	Shiga inhibitor 125, Cycloheximide cs 38
Cc1nc(-c2ccc(NC(=O)c3ccccc3Br)cc2)cs1	Shiga inhibitor 57.3, Cycloheximide cs 54.6
CCOC(=O)CCCc1c[nH]c2ccccc12	none
Cc1ccnc(NC(=O)CCNC(=O)c2ccccc2Cl)c1	Shiga inhibitor 123.6, Cycloheximide cs 35.5
COc1ccc(/C(N)=N/OC(=O)C2CCC(=O)N2S(=O)(=O)c2ccc(C)cc2)cc1 (centres undefined)	none
O=CN1CCN(C(=O)c2cccc3c2-c2ccccc2C3=O)CC1	none
Cc1ccc(Nc2nc(N)c([N+](=O)[O-])c(NCc3ccco3)n2)cc1C	Shiga inhibitor 54, Cycloheximide cs 67
Nc1nc(CSc2ccc(Cl)cc2)nc(N2CCCCC2)n1	none
Cc1nc2c(=O)n(C)c(=O)n(C)c2nc1Cl	none
Oc1ccc(/C=N/Nc2cc(N3CCOCC3)nc(N3CCOCC3)n2)cc1O	NS1 function inh inconclusive
Cc1ccc(S(=O)(=O)NCCN=Cc2ccc(N(C)C)cc2)cc1	none
CC1CC(C)CN(CCCNC(=O)c2ccc3nc(N4CCCCC4)sc3c2)C1 (centres undefined)	Shiga inhibitor 15, Cycloheximide cs 17
Cc1ccc(C)c(S(=O)(=O)N2CCN(C(=O)c3n[nH]c(=O)c4ccccc34)CC2)c1	none (no result: Shiga inhibitor, Cycloheximide cs, NS1 function inh)
Cc1ccc(S(=O)(=O)N[C@H](C(=O)OCC(=O)NC(=O)Nc2ccc3c(c2)OCCO3)C(C)C)cc1	Cycloheximide cs 19.4
Cc1cc(NC(=O)CCC2CCCCC2)no1	Shiga inhibitor 61.1, Cycloheximide cs 25.3
CC(C)(C)c1ccc(NC(=O)COC(=O)C2=COCCO2)cc1	Cycloheximide cs 21
CCc1nnc(NC(=O)c2sc3nc4c(cc3c2N)CCCCCC4)s1	Cycloheximide cs 13
Cc1nc2ccccc2c(=O)n1/N=C/c1cccnc1	none
S=c1[nH]nc(-c2ccc3ccccc3n2)n1-c1ccccc1Cl	SARS PLpro yeast inconclusive
Cc1cc(-n2c(C)cc(C(=O)CN3C(=O)NC4(CCCCC4C)C3=O)c2C)no1 (centres undefined)	none
Cc1cccc(-n2c(C)nc3c(cnn3-c3ccc(F)cc3)c2=O)c1	Cycloheximide cs 39
O=C(NC1CCOc2ccccc21)c1ccc(Cl)nc1 (centres undefined)	none
COC(=O)c1ccc(OCCOc2ccccc2C)cc1	Cycloheximide cs 12.1
Cc1ccc(OCCSCc2nnc(NC(=O)Nc3cccc(Cl)c3)s2)cc1	none
COc1ccc2oc(C(=O)OCC(=O)Nc3ccc(C(=O)N(C)C)cc3)c(C)c2c1	Cycloheximide cs 16.6
CCOC(=O)c1c(-c2ccccc2Cl)csc1NC(=O)CSc1nc(C)cc(=O)[nH]1	none
Cc1ccc(/C=N/Nc2ccc(C(=O)O)cc2)o1	Shiga inhibitor 76, Cycloheximide cs 30 (no result: NS1 function inh)
COc1ccc(S(=O)(=O)N[C@@H](Cc2ccc(Cl)cc2)C(=O)N2CC[C@@]3(O)CCCC[C@H]3C2)cc1	none
CCCC(=O)Nc1ccc(Br)cn1	none
COc1ccc(/C=C/C=N/NC(=O)COc2ccc(OC)cc2)cc1	Shiga inhibitor 43
O=[N+]([O-])c1ccc(NNC(=S)Nc2ccc(F)cc2)cc1	Shiga inhibitor 85.6, Cycloheximide cs 27.5
COc1ccc(-c2nc3n(c(=O)c2C#N)CCCS3)cc1	Cycloheximide cs 15
Cc1cc(N2CCC(C)CC2)nc2ccc(N3C(=O)CCC3=O)cc12	Cycloheximide cs 17.8
O=C(Nc1cc2nn(-c3ccccc3)nc2cc1Cl)c1ccco1	Shiga inhibitor 47.4, Cycloheximide cs 20.6
O=C(COc1ccccc1)NC(=S)Nc1ccc2c(c1)Cc1ccccc1-2	none
c1ccc(N=Nc2cn[nH]c2-c2ccco2)cc1	none (no result: NS1 function inh)
COc1ccccc1OCc1cc(-c2ccccc2)no1	Shiga inhibitor 89, Cycloheximide cs 68 (no result: NS1 function inh)
CN(C)S(=O)(=O)N1CCC(Oc2ccc(C(=O)NCC(C)(C)CO)cc2)CC1	none
CCN(C(=O)CSc1cc(C)c2cccc(C)c2n1)C1CCS(=O)(=O)C1 (centres undefined)	none
COc1cc(C(=O)NCC(=O)NCCCSc2ccccc2)cc(OC)c1OC	none (no result: Shiga inhibitor, Cycloheximide cs, NS1 function inh)
Cc1ccc(-c2csc(NC(=O)CSC3=NCCS3)n2)cc1	Shiga inhibitor 69, Cycloheximide cs 50
